Whole data set: some 9,900 sequences, median “r (bound/input frequency ratio)” near 0.7, cut for the highest 2% near 6.5. The list comes from a sample in which the highest values are over-represented; it also holds similar and randomly drawn sequences.
B1: ENSMUSG00000090935.743|Synj2bp (ssRNA)
RNA: GGGAGUUCUACAGUCCGACGAUCGCUUCGAUAUCCGCAUGCUAAAUACUCCUGGGUAAAAUUUGUAUUAGAAUGGAAAAAAAAAUGAGGGUCAGAAAGGUGAGCUAACUUCAAGUUAGAUACUCCCCUCUAUUUUGGUCUCAAAUUUGUUUUAGUGUGUCCACAACAUGAAAACAUACAAAAACUAUAUUUUAAAAAUCAGUUUACUUUCAUCUUUUCUCUUUAGGCUUUCAAUAAAGACCAGAAGGACUGAUAGACAGCUAGAGAGGAUCGUGUAGGCAUCCAGAUUAGAAUGGAAGAAUCCCUCUUGCGGUCGCACUAGUGUGGAAUUCUCGGGUGUCAAGG
B2: ENSMUSG00000022095.31|Fam160b2|161:165 (ssRNA)
RNA: GGGAGUUCUACAGUCCGACGAUCGCUUCGAUAUCCGCAUGCUACUCUGUCCUCCAUGCCGGGGACUUCAGCUGCAGGACACCUCACCUGUUGACCCCACGAGCUGAGGUUUCAAGGAGGUGCUGGCUCCUAAGGCAGUGGUAUUCUUGGAGCCUUUUAGAGGAGCUAGAGGAUGGCCAGUGAGCGCCUAGAUGCUGCCCUGCAACACAUGCGUGACUAUCUCUGCUAUAUUGUGACCAGGGCCACAACAUGAGACAACUCCAGGGGCCAGGGAGAUGAACUGCUGUCUUUGAGGCUGGCUAAACUCUUGCGGUCGCACUAGUGUGGAAUUCUCGGGUGUCAAGG
B3: ENSMUSG00000042529.39|Kcnj12 (ssRNA)
RNA: GGGAGUUCUACAGUCCGACGAUCGCUUCGAUAUCCGCAUGCUAGUUUUUUCGCAGUAGCUUGGGAAAGUUGGCGGGAGCGUGGAUGGCCAAAAUGACUGGCUCACGGCCUCGGAGGCUGAUGUAUACCCAUGGGCAAGGAGGUGACUUCUUGGGGUAGGGUUGCUCAGGAGUUAGGGACUCUGCUGGAGGCCUUAGGUGCAGGUCCCAGCCCCGGUGGGAGGAGGCUGUGUAUGUACACUUCAUUGGUUUUUAACUUGGGCAAGACUGUUUACAAACAAAAACAAACAAACAAACAAUCAAAACUCUUGCGGUCGCACUAGUGUGGAAUUCUCGGGUGUCAAGG
B4: ENSMUSG00000061578.1494|Ksr2 (ssRNA)
RNA: GGGAGUUCUACAGUCCGACGAUCGCUUCGAUAUCCGCAUGCUAAAUGGAUGGAUAGGUUGGUAGGUUAAUGUAUUCGUGGAUGGGUGAAUGGAUGGAUGGAUAGAUAGAUGGGAAGGUGGAUGGACAGAUGGAUGGAUGGAUAGAUAGAUGGACAGGUGGUUGGUGGAUAAAUGAGUGAAUGAUUAUGUUGAUAGAUAUGUGGGUAGGCUGAAUGGGUGAAUGGAUAGAUCGAUGACUGGAUGGAGGGUGGGUGACUGUAUAGGCAGGUGGGUAGGUAGCUGGAUGGGUGGGCGUAUAGAAAGCUCUUGCGGUCGCACUAGUGUGGAAUUCUCGGGUGUCAAGG
B5: ENSMUSG00000061578.1490|Ksr2 (ssRNA)
RNA: GGGAGUUCUACAGUCCGACGAUCGCUUCGAUAUCCGCAUGCUAGGUAGAAGGGUGAGUGGGUGGAUGAAUGGAUGGAUAGGUUGGUAGGUUAAUGUAUUCGUGGAUGGGUGAAUGGAUGGAUGGAUAGAUAGAUGGGAAGGUGGAUGGACAGAUGGAUGGAUGGAUAGAUAGAUGGACAGGUGGUUGGUGGAUAAAUGAGUGAAUGAUUAUGUUGAUAGAUAUGUGGGUAGGCUGAAUGGGUGAAUGGAUAGAUCGAUGACUGGAUGGAGGGUGGGUGACUGUAUAGGCAGGUGGGUAGGUAGCUCUUGCGGUCGCACUAGUGUGGAAUUCUCGGGUGUCAAGG
B6: ENSMUSG00000061578.1492|Ksr2 (ssRNA)
RNA: GGGAGUUCUACAGUCCGACGAUCGCUUCGAUAUCCGCAUGCUAAGUGGGUGGAUGAAUGGAUGGAUAGGUUGGUAGGUUAAUGUAUUCGUGGAUGGGUGAAUGGAUGGAUGGAUAGAUAGAUGGGAAGGUGGAUGGACAGAUGGAUGGAUGGAUAGAUAGAUGGACAGGUGGUUGGUGGAUAAAUGAGUGAAUGAUUAUGUUGAUAGAUAUGUGGGUAGGCUGAAUGGGUGAAUGGAUAGAUCGAUGACUGGAUGGAGGGUGGGUGACUGUAUAGGCAGGUGGGUAGGUAGCUGGAUGGGUGGCUCUUGCGGUCGCACUAGUGUGGAAUUCUCGGGUGUCAAGG
B7: ENSMUSG00000061578.1489|Ksr2 (ssRNA)
RNA: GGGAGUUCUACAGUCCGACGAUCGCUUCGAUAUCCGCAUGCUAUAUGUGGGUAGAAGGGUGAGUGGGUGGAUGAAUGGAUGGAUAGGUUGGUAGGUUAAUGUAUUCGUGGAUGGGUGAAUGGAUGGAUGGAUAGAUAGAUGGGAAGGUGGAUGGACAGAUGGAUGGAUGGAUAGAUAGAUGGACAGGUGGUUGGUGGAUAAAUGAGUGAAUGAUUAUGUUGAUAGAUAUGUGGGUAGGCUGAAUGGGUGAAUGGAUAGAUCGAUGACUGGAUGGAGGGUGGGUGACUGUAUAGGCAGGUGGGUCUCUUGCGGUCGCACUAGUGUGGAAUUCUCGGGUGUCAAGG
B8: ENSMUSG00000061578.1488|Ksr2 (ssRNA)
RNA: GGGAGUUCUACAGUCCGACGAUCGCUUCGAUAUCCGCAUGCUAAAUGAAUAUGUGGGUAGAAGGGUGAGUGGGUGGAUGAAUGGAUGGAUAGGUUGGUAGGUUAAUGUAUUCGUGGAUGGGUGAAUGGAUGGAUGGAUAGAUAGAUGGGAAGGUGGAUGGACAGAUGGAUGGAUGGAUAGAUAGAUGGACAGGUGGUUGGUGGAUAAAUGAGUGAAUGAUUAUGUUGAUAGAUAUGUGGGUAGGCUGAAUGGGUGAAUGGAUAGAUCGAUGACUGGAUGGAGGGUGGGUGACUGUAUAGGCAGCUCUUGCGGUCGCACUAGUGUGGAAUUCUCGGGUGUCAAGG
B9: ENSMUSG00000061578.1493|Ksr2 (ssRNA)
RNA: GGGAGUUCUACAGUCCGACGAUCGCUUCGAUAUCCGCAUGCUAUGGAUGAAUGGAUGGAUAGGUUGGUAGGUUAAUGUAUUCGUGGAUGGGUGAAUGGAUGGAUGGAUAGAUAGAUGGGAAGGUGGAUGGACAGAUGGAUGGAUGGAUAGAUAGAUGGACAGGUGGUUGGUGGAUAAAUGAGUGAAUGAUUAUGUUGAUAGAUAUGUGGGUAGGCUGAAUGGGUGAAUGGAUAGAUCGAUGACUGGAUGGAGGGUGGGUGACUGUAUAGGCAGGUGGGUAGGUAGCUGGAUGGGUGGGCGUAUCUCUUGCGGUCGCACUAGUGUGGAAUUCUCGGGUGUCAAGG

What follows are binders tested against TDP-43 (Homo sapiens, UniProt Q13148 1-414) (assay: RNA Bind-n-Seq with designed 260-mer pool; 25 mM Tris-HCl, 150 mM KCl, 3 mM MgCl2, BSA (printed 500 mg/mL), 20 units/mL SUPERase IN; pH not stated; 500 nM RNA pool, 1 h, 4 C; TDP-43 5, 50, 500 nM; high values mean tight binding). Details: protein: recombinant; tags: SBP (GST cleaved off with PreScission; pGEX-GST-SBP).
In short: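 Recombinant SBP-tagged TDP-43 at 5, 50 or 500 nM was captured on streptavidin beads, then incubated 1 h at 4 °C with 500 nM of an in vitro-transcribed 260-nt 3′ UTR oligo pool in 25 mM Tris-HCl, 150 mM KCl, 3 mM MgCl2, BSA and SUPERase IN. Bound RNA was washed, eluted with biotin, reverse transcribed, PCR-amplified and sequenced. Binding is R, each oligo's mapped-read-normalized abundance in the bound sample divided by its abundance in input. Duplicates used two independent protein batches.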

Chain of TDP-43 (Q13148 whole entry): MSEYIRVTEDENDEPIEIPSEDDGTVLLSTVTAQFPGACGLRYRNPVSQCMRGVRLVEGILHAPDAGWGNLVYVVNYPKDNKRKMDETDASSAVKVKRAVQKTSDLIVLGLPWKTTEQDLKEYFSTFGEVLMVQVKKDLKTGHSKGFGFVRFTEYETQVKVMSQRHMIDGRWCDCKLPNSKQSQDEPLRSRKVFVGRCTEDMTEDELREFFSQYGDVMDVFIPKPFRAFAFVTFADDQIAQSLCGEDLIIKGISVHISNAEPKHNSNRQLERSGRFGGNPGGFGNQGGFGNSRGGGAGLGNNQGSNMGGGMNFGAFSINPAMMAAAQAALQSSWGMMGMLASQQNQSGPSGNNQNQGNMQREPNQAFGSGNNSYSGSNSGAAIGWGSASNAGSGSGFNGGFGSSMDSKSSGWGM

Binder	binding signal
B1	0.123 R (bound/input frequency ratio)
B2	0.326 R (bound/input frequency ratio)
B3	1.88 R (bound/input frequency ratio)
B4	5.89 R (bound/input frequency ratio)
B5	11.2 R (bound/input frequency ratio)
B6	7.07 R (bound/input frequency ratio)
B7	5.83 R (bound/input frequency ratio)
B8	5.5 R (bound/input frequency ratio)
B9	4.33 R (bound/input frequency ratio)

— paper PMC12864922, “TDP-43 directly inhibits mRNA accumulation in neurites through modulation of mRNA stability”
